The list is not random: actives were taken first. Their share in the collection is about 2.7%.
SENP8 block-1 – blocks the human protease SENP8; Q96LD8; purified SENP8, Z-RLRGG-aminoluciferin cleavage, luminescence; inhibition, % at 10 µM; 330,000 tested, 1.2% active; AID 2540; in the data active means inhibition above about 50%
Target sequence (Q96LD8 whole entry, looked up): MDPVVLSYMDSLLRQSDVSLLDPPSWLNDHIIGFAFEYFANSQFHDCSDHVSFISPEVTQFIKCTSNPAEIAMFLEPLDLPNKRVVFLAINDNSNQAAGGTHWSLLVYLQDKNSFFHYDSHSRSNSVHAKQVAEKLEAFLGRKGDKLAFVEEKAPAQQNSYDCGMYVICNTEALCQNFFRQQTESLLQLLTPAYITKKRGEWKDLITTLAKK
HSP90 inh – HSP90 refolding inhibition in rabbit reticulocyte lysate; 290,000 tested, 0.91% active; inhibition, % at 5.6 µM; luciferase refolding luminescence, 3 h;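 active means inhibition above the screen-wide mean plus 3 SD, computed separately per campaign, cut at about 16% in these data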;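 further: inhibitors lower the luminescence because luciferase stays unfolded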
SENP7 inh – SENP7 protease inhibition | recombinant SENP7, Z-RLRGG-aminoluciferin luminescence, 40 min | inhibition, % at 5 µM | 330,000 tested, 1.5% active | AID 434973;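 active means inhibition above about 50% at the single test dose, limit read from the data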
SENP8 block-2 – inhibitors of human SENP8 protease. 360,000 tested, 0.64% active. inhibition, % at 20 µM. recombinant SENP8, Nedd8 substrate fluorescence; in the data active means inhibition mostly above about 40%, no sharp cut-off; inactive means mostly below about 27%
SENP6 block – SENP6 protease inhibition | Q9GZR1 | Recombinant SENP6 catalytic domain, aminoluciferin luminescence | inhibition, % at 10 µM | 330,000 tested, 1.8% active | AID 2599;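 active means inhibition above about 50% at the single tested dose, limit read from the data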
SENP8 confirm – confirmation of human SENP8 protease inhibitors | Recombinant SENP8, Z-RLRGG-aminoluciferin luminescence, 60 min | AID 488912 | 6,200 tested, 40% active | inhibition, % at 12.5 µM | shares compounds with SENP7 inh;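 active means mean inhibition across replicates above about 50%, limit read from the data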
SENP6 conf – confirmation of human SENP6 protease inhibitors | 6,200 tested, 58% active | AID 488915 | recombinant SENP6, Z-RLRGG-aminoluciferin luminescence | inhibition, % at 12.5 µM | shares compounds with SENP7 inh
SENP7 confirm – confirmation of human SENP7 protease inhibitors; shares compounds with SENP7 inh; recombinant SENP7, Z-RLRGG-aminoluciferin luminescence, 40 min; inhibition, % at 12.5 µM; 6,200 tested, 69% active; AID 488917
Casp3 SENP sel – selectivity test for SENP inhibitors: human caspase-3 inhibition | shares compounds with SENP7 inh | purified caspase-3, Z-DEVD-aminoluciferin luminescence, 60 min | inhibition, % at 12.5 µM | 6,200 tested, 60% active;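 active means mean inhibition above about 50%, limit read from the data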
Target sequence (P42574 28-227 limits assumed): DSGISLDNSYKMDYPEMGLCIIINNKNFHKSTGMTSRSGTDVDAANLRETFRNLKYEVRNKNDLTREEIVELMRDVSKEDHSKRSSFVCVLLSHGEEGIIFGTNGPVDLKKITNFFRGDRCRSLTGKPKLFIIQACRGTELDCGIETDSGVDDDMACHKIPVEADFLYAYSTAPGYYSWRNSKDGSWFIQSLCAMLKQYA
Luc interf – interferes with luciferase luminescence in SENP counter-screen; shares compounds with SENP7 inh; Pre-incubated SENP8/Z-RLRGG-aminoluciferin, luciferase luminescence interference; inhibition, % at 12.5 µM; 6,200 tested, 39% active; AID 488919;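 active means mean inhibition above about 50% when retested at one dose, limit read from the data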
Each line names hits and unclear results; the compound was inactive in the other large screens (follow-up assays come after a bar, where shown).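 How the source made its calls, unless noted: active means mean inhibition above about 50% in the one-dose retest (limit read from the data); inactive means the rest.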

COc1ccc2c(c1)CC/C(=C\Nc1ccc3c(c1)OCO3)C2=O	SENP8 block-1 61.1, SENP7 inh 53.7, SENP6 block 60.9 | SENP8 confirm inactive | SENP6 conf 59.6 | SENP7 confirm inactive | Casp3 SENP sel inactive | Luc interf inactive
COc1ccc2c(c1)CC/C2=N\OC(=O)c1cccc(C)c1	SENP8 block-1 71.8, SENP7 inh 84.1, SENP6 block 86.2 | SENP8 confirm inactive | SENP6 conf inactive | SENP7 confirm inactive | Casp3 SENP sel inactive | Luc interf inactive
Cc1cccc(NC(=S)c2nc3ccccc3s2)c1	SENP8 block-1 84, SENP7 inh 90, SENP6 block 65 | SENP8 confirm 62 | SENP6 conf 83 | SENP7 confirm 90 | Casp3 SENP sel 74 | Luc interf inactive
Cc1ccc(NC(=O)c2cccc3ccccc23)cc1	none
CCOC(=O)c1c(C)[nH]c(C(=O)COC(=O)CCC(=O)c2ccc3c(c2)OCCO3)c1C	none
COc1ccc2[nH]c3c(NCc4ccco4)ncnc3c2c1	none (no result: SENP8 block-2)
CCCCC(=O)Nc1sc2c(c1-c1nc3ccccc3s1)CCN(C(C)=O)C2	none (no result: SENP8 block-1, SENP7 inh, SENP8 block-2, SENP6 block)
Cc1ccc2c(c1)S/C(=C\c1cccc[n+]1C)N2CCO	none
COC(=O)c1sc(-c2ccc(Cl)cc2)cc1N	SENP8 block-1 63, SENP7 inh 68, SENP6 block 81 | SENP8 confirm 54 | SENP6 conf 69 | SENP7 confirm 91 | Casp3 SENP sel inactive | Luc interf inactive
Cc1cccn2cc(-c3ccc(Cl)cc3)nc12	SENP8 block-1 89, SENP7 inh 91, SENP6 block 95 | SENP8 confirm 95 | SENP6 conf 96 | SENP7 confirm 101 | Casp3 SENP sel 92 | Luc interf 54
CCOC(=O)CSc1nc(N)c2c3c(sc2n1)CCCC3	none
CC(C)OC(=O)c1c(NC(=O)c2cccs2)sc2c1CCCC2	none
Cc1cc(NC(=O)c2ccccc2)ncc1NC(=O)c1ccco1	SENP8 block-1 80, SENP7 inh 91, SENP6 block 91 | SENP8 confirm 89 | SENP6 conf 88 | SENP7 confirm 99 | Casp3 SENP sel 96 | Luc interf 87
CCC(C)Sc1nnc(CNS(=O)(=O)c2ccc(F)cc2)n1C (configuration not stated)	none
O=C(/C=C/c1ccccc1Br)c1ccc2c(c1)OCO2	SENP8 block-1 91.4, SENP7 inh 91.6, SENP6 block 94.1 | SENP8 confirm 72.1 | SENP6 conf 73.8 | SENP7 confirm 63.5 | Casp3 SENP sel 59.8 | Luc interf 53.7
O=C(NN=c1c(=O)c2ccccc2c1=O)c1ccccc1	SENP8 block-1 71.2, SENP7 inh 83.8, SENP8 block-2 69.3, SENP6 block 75.8 | SENP8 confirm inactive | SENP6 conf 70.9 | SENP7 confirm inactive | Casp3 SENP sel inactive | Luc interf inactive
COCCNC(=O)C1CCCN(S(=O)(=O)c2c(C)noc2/C=C/c2cccs2)C1 (configuration not stated)	none
CCCOc1ccc(Cc2nn[nH]n2)cc1	none
CCOc1ccc(C(=O)COC(=O)c2cc(=O)[nH]c3ccccc23)cc1	SENP7 inh 53 (no result: HSP90 inh) | SENP8 confirm inactive | SENP6 conf inactive | SENP7 confirm inactive | Casp3 SENP sel inactive | Luc interf inactive
Cc1ccccc1NC(=S)/C(=C(\[O-])c1ccc(C)c([N+](=O)[O-])c1)[n+]1ccccc1	none
O=c1[nH]c(SCc2ccc(Cl)cc2)nc2ccsc12	SENP8 block-1 63, SENP6 block 78 (no result: SENP8 block-2) | SENP8 confirm inactive | SENP6 conf 67 | SENP7 confirm 88 | Casp3 SENP sel inactive | Luc interf inactive
CCOC(=O)Oc1ccc(C(=O)OCCCN(C)C)cc1OC	none
COc1ccccc1CNC(=O)CSc1nc(-c2ccccc2)cn1N	none
